# Measured values taken from PubChem BioAssay AID1851 (National Center for Advancing Translational Sciences (NCATS), 2009).
# Among all 16,000 compounds or so, about 4,000 (25%) were called active. Another 26% or so got no clear call; they are omitted. These entries were drawn from the full list. Values without a mark were called inactive. Calls follow the shape of the dose curve; as a rule, active = well fitted curve in the direction sought with a large enough effect; inconclusive = small, poorly fitted or top-dose-only effect, or effect the other way; inactive = no such curve, though single readings can be large or run the other way.
# Target: Cytochrome P450 2C9 (Homo sapiens) (UniProt P11712)
# Assay: Cytochrome panel assay with activity outcomes
# Conditions: recombinant CYP, pro-luciferin dealkylation, luminescence, p450-cyp2c9; series mostly up to 57.1 µM
# % is scaled to controls: 0 for no effect and ±100 for the full control effect.
# Cytochrome P450 2C9 (Homo sapiens), sequence (P11712 whole entry, looked up): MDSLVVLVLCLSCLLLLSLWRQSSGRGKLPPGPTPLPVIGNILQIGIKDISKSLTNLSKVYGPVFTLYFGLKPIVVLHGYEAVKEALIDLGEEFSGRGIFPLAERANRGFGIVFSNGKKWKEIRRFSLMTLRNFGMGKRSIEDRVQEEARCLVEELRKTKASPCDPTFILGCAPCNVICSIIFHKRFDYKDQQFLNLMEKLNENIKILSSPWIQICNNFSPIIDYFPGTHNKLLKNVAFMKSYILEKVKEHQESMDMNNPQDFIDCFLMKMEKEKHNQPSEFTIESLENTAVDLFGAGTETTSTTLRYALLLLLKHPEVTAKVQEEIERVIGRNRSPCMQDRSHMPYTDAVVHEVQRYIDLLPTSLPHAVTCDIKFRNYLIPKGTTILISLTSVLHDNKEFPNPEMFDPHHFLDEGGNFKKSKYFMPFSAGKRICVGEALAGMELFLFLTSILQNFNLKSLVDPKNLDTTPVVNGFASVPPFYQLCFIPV
SMILES,"activity, negative = inhibition",AC50
Cc1ccccc1-c1nccc(NCc2cccnc2)n1,-17.5% [at 2.29 µM],
O=CN1CCN(C[C@H](O)CN2CCCCC2)CC1,-3.16% [at 11.4 µM],
O=C(Nc1ccccc1)c1cc([N+](=O)[O-])ccc1Cl,,6.31 µM (active)
O=C(Nc1cccc(C(=O)Nc2ccc(S(=O)(=O)O)c3cc(S(=O)(=O)O)cc(S(=O)(=O)O)c23)c1)Nc1cccc(C(=O)Nc2ccc(S(=O)(=O)O)c3cc(S(=O)(=O)O)cc(S(=O)(=O)O)c23)c1,,inactive
O=C1c2ccccc2N[C@H](c2cc(Cl)cc(Cl)c2O)N1CCc1ccccn1,,3.16 µM (active)
Cc1nc(CN2CCCCC2)c(O)c(=O)[nH]1,7.96% [at 11.4 µM],
O=c1cc(N2CCOCC2)oc2c(-c3ccccc3)cccc12,,inactive
CN1CCN(c2ncc3ncc(=O)n(CCC#N)c3n2)CC1,,inactive
COc1ccc(C)cc1NC(=O)CCC(=O)Nc1nnc(C(F)(F)F)s1,,1.26 µM (active)
CCc1cc2c(NCCO)ncnc2s1,,1.58 µM (active)
Cc1cccc(OCCn2c(S(=O)(=O)O)nc3ccccc32)c1,,5.62 µM (active)
COc1ccc(-c2ccc(N)[n+](CCCC(=O)O)n2)cc1,,inactive
CCOc1nc(N2CCCCC2)nc(-n2cc(-c3ccccc3)nn2)n1,,2.24 µM (active)
O=S(=O)(Cc1cc(Oc2ccccc2)nc(-c2ccccc2)n1)c1ccccc1,,0.891 µM (active)
CC1=CC(=O)C=CC1(C)C(Cl)(Cl)Cl (configuration not stated),,inactive
O=C(c1csnn1)N1CCC2(CC1)CCN(c1ncccn1)CC2,,inactive
O=C1[C@H]2[C@H]3[C@H](O)[C@H](O)C/C(=N/OC[C@@H](O)COCc4ccco4)[C@H]3CC[C@@H]2C(=O)N1C1CCCCC1,23.1% [at 11.4 µM],
Cn1c(=O)c2c(n(Cc3ccccc3)c1=O)NC(=O)C2CC(=O)NCc1cccc(Cl)c1 (configuration not stated),,12.6 µM (active)
CC(=O)Nc1c(S(=O)(=O)c2ccccc2)c2nc3ccccc3nc2n1Cc1ccccc1,,8.91 µM (active)
COc1ccc(O[C@H]2C=C[C@@H](c3ccccc3)O[C@H]2CO/N=C(/C)CCC(=O)OC[C@@H]2O[C@H](c3ccccc3)C=C[C@@H]2Oc2ccc(OC)cc2)cc1,-3.16% [at 11.4 µM],
NC(=O)N1c2ccccc2C=Cc2ccccc21,,inactive
N#Cc1ccc(CN2CCC3(CC2)CCN(C(=O)c2ccncc2)CC3)cc1,,inactive
CCOC(=O)NNc1nncc2ccccc12,,inactive
O=C(Nc1ccccc1C(=O)NCCc1ccccc1)c1ccco1,,2.82 µM (active)
CNc1ccnc(-c2ccccc2C)n1,24.5% [at 2.29 µM],
FC(F)(F)c1nnc2c(Sc3ccc(Cl)cc3)nc3ccccc3n12,,inactive
Nc1n[nH]c2ccccc12,-15.6% [at 11.4 µM],
